Among the data in PubChem BioAssay AID2390 (National Center for Advancing Translational Sciences (NCATS), 2010) are Potency values, retold here.

The other results are listed elsewhere or left out. A call without a number means that no potency is given here. Inconclusive results are not listed. Activity calls are given as the source filed them. The call rests on the fitted dose curve; in most records, active means well fitted inhibition curve with a large enough effect; inconclusive means small, poorly fitted or top-dose-only effect; inactive means no such curve, though single readings can be large or run the other way.

Regulator of G-protein signaling 12 (Homo sapiens), sequence (O14924 whole entry, looked up): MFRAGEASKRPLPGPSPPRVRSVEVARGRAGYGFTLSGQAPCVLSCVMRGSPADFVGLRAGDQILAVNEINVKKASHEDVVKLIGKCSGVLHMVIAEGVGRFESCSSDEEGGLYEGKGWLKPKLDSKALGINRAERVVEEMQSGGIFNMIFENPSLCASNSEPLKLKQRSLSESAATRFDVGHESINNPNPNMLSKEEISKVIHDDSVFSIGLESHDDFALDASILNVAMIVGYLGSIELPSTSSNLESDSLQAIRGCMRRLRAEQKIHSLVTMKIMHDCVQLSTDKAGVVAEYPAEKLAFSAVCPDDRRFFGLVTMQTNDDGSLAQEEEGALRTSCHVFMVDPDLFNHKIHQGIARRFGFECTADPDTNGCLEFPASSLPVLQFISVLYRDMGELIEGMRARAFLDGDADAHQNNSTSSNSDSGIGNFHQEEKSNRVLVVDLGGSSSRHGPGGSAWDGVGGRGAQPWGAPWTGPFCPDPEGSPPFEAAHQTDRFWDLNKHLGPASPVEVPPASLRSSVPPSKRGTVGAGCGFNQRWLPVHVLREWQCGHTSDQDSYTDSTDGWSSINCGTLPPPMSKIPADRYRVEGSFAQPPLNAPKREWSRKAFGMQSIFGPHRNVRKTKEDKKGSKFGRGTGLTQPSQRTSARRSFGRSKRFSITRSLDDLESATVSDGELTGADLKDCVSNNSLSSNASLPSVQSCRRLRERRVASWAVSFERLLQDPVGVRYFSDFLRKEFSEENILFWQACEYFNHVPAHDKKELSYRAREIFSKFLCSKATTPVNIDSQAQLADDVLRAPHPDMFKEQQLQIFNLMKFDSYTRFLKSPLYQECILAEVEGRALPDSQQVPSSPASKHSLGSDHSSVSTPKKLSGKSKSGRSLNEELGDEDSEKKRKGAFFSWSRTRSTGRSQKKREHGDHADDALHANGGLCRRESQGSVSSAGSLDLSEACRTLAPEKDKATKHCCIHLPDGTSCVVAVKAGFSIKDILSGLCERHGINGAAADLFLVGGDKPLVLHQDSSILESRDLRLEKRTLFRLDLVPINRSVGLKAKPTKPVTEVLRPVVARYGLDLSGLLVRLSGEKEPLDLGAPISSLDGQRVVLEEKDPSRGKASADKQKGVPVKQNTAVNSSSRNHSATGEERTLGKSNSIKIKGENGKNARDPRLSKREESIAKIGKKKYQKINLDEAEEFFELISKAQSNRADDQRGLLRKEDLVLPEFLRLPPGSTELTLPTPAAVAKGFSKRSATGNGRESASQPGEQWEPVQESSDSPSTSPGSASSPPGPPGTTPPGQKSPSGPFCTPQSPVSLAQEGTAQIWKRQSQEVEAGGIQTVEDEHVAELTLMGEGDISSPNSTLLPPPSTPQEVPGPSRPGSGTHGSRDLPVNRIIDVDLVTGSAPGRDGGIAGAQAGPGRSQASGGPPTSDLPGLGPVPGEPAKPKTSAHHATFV

In this test the target is Regulator of G-protein signaling 12 (Homo sapiens) (UniProt O14924). The test can be described thus: Confirmation qHTS Assay for Inhibitors of RGS12 GoLoco Motif Activity (Red Fluorophore). Particulars: Gai1/rhodamine-RGS12 GoLoco peptide fluorescence polarization; series mostly up to 57.1 µM. The source says:
G-protein-coupled receptors (GPCRs) are major targets for drug discovery. The regulator of G-protein signaling (RGS)-protein family has important roles in GPCR signal transduction. RGS proteins contain a conserved RGS-box, which is often accompanied by other signaling regulatory elements. RGS proteins accelerate the deactivation of G proteins to reduce GPCR signaling; however, some also have an effector function and transmit signals. Combining GPCR agonists with RGS inhibitors should potentiate responses, and could markedly increase the agonist's regional specificity. The diversity of RGS proteins with highly localized and dynamically regulated distributions in brain makes them attractive targets for pharmacotherapy of central nervous system disorders. […] A complex of Gai1 and fluorescently labeled G-alpha-binding peptide (the "GoLoco motif") derived from RGS12 is incubated with library members. Inhibitors of the binding are detected by a decrease in the fluorescence polarization (FP) of the fluorophore. Protein was supplied by Prof. David Siderovski, University of North Carolina at Chapel Hill. This BioAssay is a confirmatory run of primary qHTS protocol (AID: 880). See following reference for more details: Kimple AJ, et al. Comb Chem High Throughput Screen. 2008 Jun;11(5):396-409. Assay Submitter: Siderovski, David P, University of North Carolina at Chapel Hill Screening Center PI: Austin, C.P. Screening Center: NIH Chemical Genomics Center [NCGC] NIH Grant: NS053754-01
Reagents/Controls: Assay Buffer: 10 mM Tris-HCl, 150 mM NaCl, 0.1 mM GDP (prepared fresh), and 0.05% NP40 at pH 7.5. […] 15 nM Rhodamine labeled peptide/25 nM protein in columns 1, 2, 5 - 48. Titration of unlabeled peptide control ([H][…][NH2], custom synthesized and HPLC-purified by Tufts University Core Facility) from 20 mM, then 1:2 dilution, 16-point in duplicate, pin-transferred to column 2, rows 1 to 32. Column 1 is neutral. Rhodamine-labeled peptide (Rhodamine-[…]-NH2) was custom-synthesized and HPLC-purified by Invitrogen (Carlsbad, CA). Assay Steps. Four uL of reagents were dispensed to 1536-well Greiner black solid-bottom plates. Compounds and controls (23 nL) were transferred via Kalypsys PinTool. The plates were incubated for 10 min at room temperature, and then read on ViewLux (Perkin-Elmer) High-throughput CCD imager using BODIPY for the rhodamine-labeled decapeptide probe. During dispense, reagent bottles were kept submerged into 4 deg C water bath and all liquid lines were covered with aluminum foil to minimize probe and protein degradation. All screening operations were performed on a Kalypsys robotic system (Kalypsys, Inc., San Diego, CA) containing one RX-130 and two RX-90 anthropomorphic robotic arms.
As to `Cc1nn(C)cc1N1C(=O)c2cccc3c(N)ccc(c23)C1=O`, the Potency is 14.1 µM (active).

Take `O=C(Nc1cccc(Nc2nccc(Nc3cccc(C(F)(F)F)c3)n2)c1)C1CC1`: the Potency entry was “inactive”.

In the case of `CCn1c(SCC(=O)NCc2ccco2)nnc1-c1ccc(N)cc1`, the Potency entry is “inactive”.

As for `Cc1cc2nc3c(=O)n(Cc4ccccc4)c(=O)[nH]c3nc2cc1N`, the Potency is 3.98 µM (active).
